This passage reports growth inhibition results from PubChem BioAssay (NCI).

Molecules are shown by their SMILES. About 79,000 compounds went through this panel and 15% of them were active in at least one assay; those are over-represented in the sample as a whole. Unmarked numbers belong to inactive results. Activity calls are given as the source filed them. No stated cut-off is given here; in the data, active means growth inhibition above about 70%; inactive means the rest.

A short description of test [1]: NCI Yeast Anticancer Drug Screen. Data for the rad50 strain (AID 155).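 Further: 0% = growth of vehicle-only cultures of the same strain.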 The conditions noted are these: S. cerevisiae rad50 strain growth inhibition; at 50.0 µM; stronger effect = higher value. The procedure, abridged:
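Vehicle-treated cultures provide the reference for the growth inhibition reported for compound-exposed, repair-deficient yeast.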

Test [2] is described as follows: NCI Yeast Anticancer Drug Screen. Data for the mec2-1 strain (AID 157). Particulars: S. cerevisiae mec2-1 strain, at 50.0 µM, stronger effect = higher value. The procedure, abridged:
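Compounds were applied to mec2-1 yeast cells. Their growth was then compared with that of vehicle-treated cultures to give growth inhibition.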

The nature of test [3]: NCI Yeast Anticancer Drug Screen. Data for the sgs1 mgt1 strain (AID 161).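 Further: 0% = growth of cultures given vehicle only.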 Particulars: S. cerevisiae sgs1 mgt1 strain, at 50.0 µM, stronger effect = higher value. The procedure, abridged: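 Percent growth inhibition was derived by comparing compound-exposed mutant yeast with vehicle-exposed cultures. The strain carries alterations in DNA damage repair.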
A short description of test [4]: NCI Yeast Anticancer Drug Screen. Data for the cln2 rad14 strain (AID 165).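 Further: 0% = growth equal to vehicle treated cultures.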 Particulars: S. cerevisiae cln2 rad14 strain, at 50.0 µM, stronger effect = higher value. The procedure, abridged: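 Strain: cln2 rad14 yeast, altered in cell cycle control and DNA damage repair. Read-out: growth inhibition vs vehicle.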
The nature of test [5]: NCI Yeast Anticancer Drug Screen. Data for the bub3 strain (AID 167). The conditions noted are these: S. cerevisiae bub3 mutant strain, at 50.0 µM, stronger effect = higher value. The procedure, abridged:
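Mutant yeast screening strain plus compound; vehicle-treated cultures serve as the 0% inhibition reference.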

A short description of test [6]: NCI Yeast Anticancer Drug Screen. Data for the mlh1 rad18 strain (AID 175). The conditions noted are these: S. cerevisiae mlh1 rad18 strain growth inhibition; at 50.0 µM; stronger effect = higher value. The method in brief:
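A repair-deficient yeast strain is exposed to test compound, and growth is scored relative to vehicle-treated controls.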

Turning to `CC(NC1=NCCO1)c1ccsc1` (stereo unspecified), the growth inhibition in test [1] is 21.9%; in test [2] it was 12.6%; in test [3], 3.5%; in test [4], 14.8%; in test [5] it was 3.75%; in test [6] it was -24.1%.
On to `COC1C(OC(=O)c2ccc(C)[nH]2)C(O)C(Oc2ccc3c(O)c(NC(=O)c4ccc(O)c(CC=C(C)C)c4)c(=O)oc3c2Cl)OC1(C)C` (stereo unspecified), for which the growth inhibition is 44.2% in test [1]; 25.9% in test [2]; 23.8% in test [3]; 50.6% in test [4]; 35.9% in test [5]; 33% in test [6].
Take `C1CN2CCOC2O1`: the growth inhibition in test [1] was -12.4%; in test [2], 15.2%; in test [3] it was -9.1%; in test [4], 4.65%; in test [5] it was 7.45%; in test [6], -7.1%.
As for `CCN(c1ccccc1)P(I)(c1ccccc1)(c1ccccc1)c1ccccc1`, the growth inhibition in test [1] was 98.7% (active); in test [2], 99.5% (active); in test [3], 99.3% (active); in test [4] it was 98.6% (active); in test [5], 98.2% (active); in test [6] it was 99% (active).
Turning to `c1ccc(-c2cc(-c3ccccc3)c(OOc3c(-c4ccccc4)cc(-c4ccccc4)cc3-c3ccccc3)c(-c3ccccc3)c2)cc1`, the growth inhibition is -6.7% in test [1]; -0.7% in test [2]; -0.95% in test [3]; -27.9% in test [4]; -10% in test [5]; 16.6% in test [6].
Take `CC(C)[C@@H]1ON1C(C)c1ccccc1` (stereo partly specified): the growth inhibition in test [1] is 21.3%; in test [2], -10.1%; in test [3], 25.8%; in test [4], 11.6%; in test [5], 27.4%; in test [6], 16%.
With `OC1(c2ccccc2)N=C(c2ccccc2)c2ccccc2-n2cccc21` (stereo unspecified), the growth inhibition in test [1] is 0.95%; in test [2], -24.8%; in test [3], -14.5%; in test [4] it was 0.75%; in test [5], -0.95%; in test [6], -1.3%.
Consider `CCCCCCP(=O)(O)O.[Zn+2]`, for which the growth inhibition in test [1] was -33.9%; in test [2] it was -21.8%; in test [3], -9.65%; in test [4], -9.9%; in test [5], -35.1%; in test [6] it was -8.75%.
For `CC(C)CC(C)OC(=O)Cc1ccccc1` (stereo unspecified), the growth inhibition was 39% in test [1]; 14.5% in test [2]; 31.1% in test [3]; -6.9% in test [4]; 7.8% in test [5]; 31.2% in test [6].
For the molecule `CNC(=O)O/N=C(\SC)C(=O)N(C)C`, the growth inhibition in test [1] is -39.9%; in test [2] it was -27.2%; in test [3] it was -5.05%; in test [4], -31.2%; in test [5] it was -3.1%; in test [6] it was -1.05%.
Turning to `O=[As](c1ccccc1Br)(c1ccccc1Br)c1ccccc1Br`, the growth inhibition was 70% in test [1]; 19.2% in test [2]; 58.7% in test [3]; 13.4% in test [4]; 22.2% in test [5]; 20.9% in test [6].
In the case of `CC[N+](C)(C)c1ccc(C)c(OC(=O)NC)c1`, the growth inhibition in test [1] is -4.35%; in test [2], -11.2%; in test [3], -0.2%; in test [4], -24.8%; in test [5] it was 15.3%; in test [6] it was -0.45%.
As to `CC(C)CNC12CN3CN(CN(C3)C1)C2`, the growth inhibition in test [1] is -9.25%; in test [2], -11.2%; in test [3], -6%; in test [4], -27.9%; in test [5], -4.85%; in test [6], -23.7%.
As to `C=CC(=O)OC(C)C`, the growth inhibition in test [1] was 21.6%; in test [2] it was 11.2%; in test [3], 2.35%; in test [4], -1.7%; in test [5], 33.8%; in test [6] it was 15.8%.
On to `C[N+](C)(C)CC1CCc2ccccc2C1=O` (stereo unspecified), for which the growth inhibition was 89.2% (active) in test [1]; 44.6% in test [2]; 69.2% in test [3]; 50.2% in test [4]; 40.5% in test [5]; 91.4% (active) in test [6].
In the case of `O=S(OO)c1cc(Cl)c(O)c(Cl)c1` (stereo unspecified), the growth inhibition in test [1] is 3.5%; in test [2], -24.1%; in test [3] it was -1.55%; in test [4], 7.55%; in test [5], -10.7%; in test [6], 3.4%.
`BrP(Br)(c1ccccc1)(c1ccccc1)c1ccccc1`: the growth inhibition in test [1] is -1.6%; in test [2], -28.8%; in test [3], 17.1%; in test [4], 25.4%; in test [5], 10.7%; in test [6], -0.1%.
For the molecule `O=C1C=CC(=O)N1c1ccccc1Cl` (tested in a mixture with another compound), the growth inhibition in test [1] is 20.2%; in test [2], 4.15%; in test [3], 20.5%; in test [4], 4.2%; in test [5], 21.2%; in test [6] it was 6.7%.
As for `CC1OC(=O)C2CC3CCCCC3C(/C=C/C3CCCC(C)N3C)C12` (stereo unspecified), the growth inhibition is 1.2% in test [1]; -11.2% in test [2]; -11.2% in test [3]; 28.4% in test [4]; -10.4% in test [5]; -2.35% in test [6].
On to `C[C@]12CC[C@H](OC(=O)Cc3ccc(N(CCCl)CCCl)cc3)CC1CC[C@@H]1C2CC[C@]2(C)NC(=O)CCC12` (stereo partly specified), for which the growth inhibition is 0.1% in test [1]; -5.65% in test [2]; 15.9% in test [3]; 15.2% in test [4]; 3.65% in test [5]; 18.1% in test [6].
Turning to `c1ccc(-c2c[se]nn2)cc1`, the growth inhibition in test [1] was 4.65%; in test [2], -10.1%; in test [3], -2.6%; in test [4], -26.6%; in test [5], -11.2%; in test [6], 10.1%.
